Screening data deposited in PubChem by National Center for Advancing Translational Sciences (NCATS).
FMDV antiviral: antivirals against foot and mouth disease virus; FMDV antiviral cell-based qHTS; Potency, µM (doses to about 57.9 µM), inactives show at the top dose activity change, negative = inhibition, usual class: inhibitors; 1.2% of 410,000 active; AID 1159524; calls by dose curve; tested in HEK293T cells; also: read-out not given here; potency is read from the fitted curve at half-maximal effect; nearly all actives have a fitted effect of over 45% in size
Marburg entry inh: blocks Marburg virus binding to or entry into cells; Marburg virus pseudotyped entry inhibition, cell reporter; Potency, µM (doses to about 37.8 µM), for inactives: top-dose activity change, negative = inhibition, hits mostly inhibitors; 1.8% of 300,000 active; calls by dose curve; tested in HEK293 cells; also: potency is read from the fitted curve at half-maximal effect
LASV entry inh: inhibitors of Lassa virus binding or cell entry | Lassa virus pseudotype entry inhibition, cell reporter | Potency, µM (highest dose often 37.9 µM), for inactives: top-dose activity change, negative = inhibition, hits mostly inhibitors | 1.2% of 300,000 active | AID 540256; calls by dose curve; tested in HEK293 cells; also: potency is read from the fitted curve at half-maximal effect; nearly all actives have a fitted effect of over 50% in size
HCV inh: HCV inhibition. 3.4% of 340,000 active. Huh7.5.1 HCVcc-Cre infection, luciferase reporter, 44 h. Potency, µM (highest dose often 41.8 µM), for inactives: at the top dose activity change, negative = inhibition, hits mostly inhibitors. AID 651820; active = well fitted inhibition curve with a large enough effect; inconclusive = small, poorly fitted or top-dose-only effect, or another doubt; inactive = no such curve, though single readings can be large or run the other way; also: potency is read from the fitted curve at half-maximal effect
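Infectious HCVcc-Cre (~0.5 moi) was added to cells just after compound, with cells seeded 4 h earlier at 1,000 per well. Luciferase activity after 44 h culture reported infection; substrate was incubated 15 min at room temperature before reading.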
HCMV inh: human cytomegalovirus inhibition | HFF cells, HCMV-luciferase reporter, 72 h; hits give low values | activity change, negative = inhibition, % at 57.5 µM | 4.5% of 410,000 active | AID 1259415; in the data active = activity change below about -60%; inconclusive = no clear call, values can overlap the other calls; inactive = above about -39%
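Compounds were evaluated in HFFs infected with an HCMV luciferase reporter virus (MOI 1 PFU/cell). Luciferase in lysates collected 72 h post infection served as the replication measure.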
* hit, by the source's call; ? = inconclusive; / = no result given; ! = not confirmed by another sample; [ ] = remark or other dose. Rows were chosen to be rich in hits. Some 7.9% of all compounds tested hit in one or more screens of this group. % is scaled to controls: 0 for no effect and ±100 for the full control effect.

SMILES	FMDV antiviral	Marburg entry inh	LASV entry inh	HCV inh	HCMV inh
COc1ccccc1-c1ccnc(-n2ncc(C(=O)N(C)CCc3ccccn3)c2C)n1	19%	/	/	/	/
CCN(CC)S(=O)(=O)c1ccc(OC)c(NC(=O)CCS(=O)(=O)Cc2ccccc2)c1	-12%	-1%	?	-2%	-69*
Cc1ccc(C(C)C)c(OCC(=O)Nc2c(C(=O)c3ccccc3)oc3ccccc23)c1	-1%	3%[46.1 µM]	10%[46.1 µM]	/	5
Cc1cc(C)n2nc(-c3sccc3-n3c(C)ccc3C)cc2n1	10%	-21%	-6%	8.9µM*	-32
Cc1nn(C)c(C(=O)Nc2ccn(Cc3ccccc3F)n2)c1[N+](=O)[O-]	-11%	1%	-6%[14.3 µM]	/	?
CCN(CC)CCCN(C(=O)c1cccc(C)c1)c1nc(-c2ccc(OC)cc2)cs1	2%	/	/	4%	-95*
c1ccc(CNc2c(-c3cccc(SC4CCCCC4)c3)nc3ccccn23)cc1	22µM*	/	/	-18%	-35
CCCCn1c(-c2csc3c2CCC(C)C3)n[nH]c1=S (stereo not drawn)	-16%	-2%	15%	?	-61*
O=[N+]([O-])c1cc2oc3c(c2c(C=NCc2ccccc2)c1O)CCCC3	0%	8%	?	?	21
CCOC(=O)C1=C(COC(=O)CCOc2ccc(C)cc2)NC(=O)NC1C (stereo not drawn)	-22%	?	?	?	-69*
COc1cccc(Cn2c(C)c(CNC3CCCCC3)c(C(=O)O)c2C)c1	-7%	25%[46.1 µM]	?	/	-102*
Cc1ccc(NC(=O)COc2ccccc2CNC(C)(C)CC(C)(C)C)cc1	0%	-2%	/	?	-65*
N#CC(c1ccc(Cl)cc1)c1ccc(Cl)nn1 (stereo not drawn)	6%	?	13%	2%	-82*
Cc1ccc(S(=O)(=O)N2CCOCC2)cc1C(=O)Nc1nc(-c2ccccn2)cs1	?	?	-29%	?	-87*
COc1ccc(NC(=O)CSc2ccc3nc(-c4ccccc4)cn3n2)c(OC)c1	-20%	/	?	/	10
C=CCc1ccc(OCCCNC2CCCC2)c(OC)c1	1%	?	6%[46.1 µM]	?	22
CC(=O)N(c1ccccc1)C1CC(C)N(C(=O)c2ccccc2)c2ccccc21 (stereo not drawn)	?	?	-22%	-29%	-38
COc1ccc(CNC(=O)c2cccc(N3CCCS3(=O)=O)c2)cc1OC	?	?	-15%[46.1 µM]	/	-85*
S=C(Nc1ccc(Cl)cc1)c1nc2ccccc2s1	10%	?	11%	-25%	31
CCCN1C2=NS(=O)(=O)CCN2c2ccccc21	-9%	?	20%	20%	-101*
CCOc1ccc(CCN2C(=O)C(=O)N([C@@H](Cc3ccccc3)CN3CCC[C@H]3CN3C(=O)C(=O)NC[C@@H]3Cc3ccccc3)C[C@@H]2Cc2ccccc2)cc1	?	/	/	/	-65*
O=C(NCCCc1ccccc1)c1cccc(NC(=O)C2CCCCC2)c1	-15%	/	?	4.5µM*	-11
Cc1cc2ccccn2c1C(=O)c1ccc(S(=O)(=O)N(C)C)cc1	?	-2%[46.1 µM]	-13%[46.1 µM]	?	-66*
COc1ccc(Cc2c3cc(OC)c(OC)cc3cc[n+]2C)cc1OC	-10%	/	/	-9%	/
CCCCCCCCCCCCCCCC(=O)OC(CC(=O)O)C[N+](C)(C)C (stereo not drawn)	-23%	22µM*!	?	8%	43
SMILES	FMDV antiviral	Marburg entry inh	LASV entry inh	HCV inh	HCMV inh
CC1CCN(CCOCCOc2ccccc2-c2ccccc2)CC1	-12%	?	?	?	?
COc1cccc(-c2cnc(C(O)c3ccc(Cl)c(F)c3)[nH]2)c1 (stereo not drawn)	33%	/	/	/	-32
Fc1cccc(COc2ccc(Nc3ncnc4sc(-c5cccs5)cc34)cc2Cl)c1	/	/	16µM*	/	/
CN(Cc1ccccc1)C(=O)c1oc(=O)c2ccccc2c1-c1ccccc1	-3%	0%	2%	-5%	5
Cn1cc(CCNC(=O)N2CCOC2=O)c2ccccc21	/	/	/	/	18
CCc1cccc(CC)c1N(COC)C(=O)Cn1c(CC)nc2ccccc21	21%	-17%[46.1 µM]	-4%[46.1 µM]	/	-38
CCOc1cc(NCc2ccccc2)c2ncn(C(C)C)c2c1	0%	/	/	2.5µM*	11
CCCCCCCCNC(=S)NCCN1CCCCC1	?	15µM*	?	?	-66*
CC(C)(C)n1ncc2c(=O)n(CC(=O)c3ccccc3)cnc21	7%	7%	?	-16%	24
C/C(=N\NC(=O)c1c(C)nc2ccccn12)c1ccccc1F	6%	11%[46.1 µM]	6%[46.1 µM]	-14%	-6
O=C(c1ccco1)N1CCN(c2nc(C3CC3)nc3sc4c(c23)CCCC4)CC1	?	?	-15%	?	/
CCOC(=O)C1(Cc2ccc(OC)cc2)CCN(C(=O)CC2CCC(=O)N2)CC1 (stereo not drawn)	16%	15%	6%	23%	-14
CCc1ccc(-n2nc(CO)c(C(=O)NCCc3ccccc3)n2)cc1	0%	1%[46.1 µM]	0%[46.1 µM]	/	36
COc1ccc(OC)c(C(=O)/C=C/c2ccccc2C(F)(F)F)c1	20µM*	?	?	10µM*	-104*
CC(C)c1oc(=O)cc2c1[C@@H](O)[C@H]1OC(=O)[C@@]3(C)CC[C@@H](O)[C@@]2(C)C13 (stereo partly drawn)	?	?	?	?	-97*
Cn1c(N)c(C(C[N+](=O)[O-])c2c(F)cccc2Cl)c(=O)n(C)c1=O (stereo not drawn)	-14%	-12%[46.1 µM]	-29%[46.1 µM]	-9%	?
Cc1cc(C)c(S(=O)(=O)N2CCCCC2CCNC(=O)C(=O)NC2CC2)c(C)c1 (stereo not drawn)	-16%	?	0.89µM*	7%	/
O=C1OCC/C1=C\c1ccccc1	-27%	-2%	1%	-6%[0.335 µM]	51
COC(=O)C1=C(c2cccc(OCc3ccccc3)c2)C[C@@H]2CC[C@H]1N2C(=O)NCc1ccccc1	-1%	/	/	?	-30
O=C(Nc1ccccc1C(=O)NCC1CCCO1)c1ccc(Cl)cc1 (stereo not drawn)	-10%	16%	0%	2%	15
CC1CCN(C(=O)C2CCN(S(=O)(=O)c3cc(Cl)ccc3Cl)CC2)CC1	-19%	-9%[46.1 µM]	?	0%	-87*
COc1ccc(-c2nn(-c3ccccc3)cc2C(=O)NC2CCC(C)CC2)cc1 (stereo not drawn)	12%	18%[46.1 µM]	6%	-18%	-17
O=C(c1cccs1)N1CCCc2cc(NS(=O)(=O)c3cc(F)ccc3F)ccc21	?	/	3%[46.1 µM]	/	-7
CCC[C@H]1[C@@H](NS(=O)(=O)c2cc(Cl)cc(Cl)c2)CC[C@@]23CCCN2C(=O)CCC[C@@H]13	/	/	/	/	2
Cc1ccc(-c2c(C(=O)N(C)Cc3ccccc3)oc(=O)c3ccccc23)cc1	-2%	?	-16%[46.1 µM]	0%	-65*!
COC(=O)c1c(NC(=O)c2cccs2)sc2c1CCC(C)C2 (stereo not drawn)	40%	-4%	?	-19%	43
COC(=O)C1=C(N)Oc2cc(N(C)C)ccc2C1c1ccccc1OC (stereo not drawn)	0%	?	?	6.3µM*	-11
